Screening data deposited in PubChem by National Center for Advancing Translational Sciences (NCATS).
Pf Dd2 growth – blocks in vitro growth of P. falciparum Dd2. Potency, µM (doses to about 28.9 µM), hits mostly inhibitors. AID 1347417. P. falciparum Dd2 growth, SYBR Green, 72 h. 120,000 compounds, 4.3% hits; active means well fitted inhibition curve with a large enough effect; further: nearly all actives have a fitted effect of over 65% in size
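Infected erythrocytes (Dd2, 0.3% parasitemia, 2.5% hematocrit final) are added to compound in RPMI-1640/Albumax II medium, grown 72 h at 37C in low oxygen, then lysed with saponin/Triton-X containing SYBR Green and read by fluorescence.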
Each line names hits and unclear results; the compound was inactive in the other large screens. The full list was thinned out, with hits kept by preference.

CCN(C)C(=O)CCc1c(C)nn(-c2cccc(C)c2)c1Oc1ccccc1	none
COc1ccc2[nH]c3c(c2c1)CCN(C(=O)c1cccc(Cl)c1)C3c1ccc(F)cc1 (centres undefined)	none
CCn1cc(-c2ccc(C)cc2)cc1C(=O)NCC1CCCO1 (centres undefined)	none
CC(C)CCNC(=O)C1CCN(C(=O)c2cc3sccc3n2Cc2ccc(Cl)cc2)CC1	Pf Dd2 growth 13µM
CCOC(=O)c1ccccc1NC(=O)CN1C(=O)CC(c2ccccc2)Sc2ccccc21 (centres undefined)	none
CCN(CC)C(=O)[C@@H]1CCC[C@@H](NCc2nccs2)CN(C)C(=O)C1	none
O=c1ccc(-c2cc(-c3cccc(C(F)(F)F)c3)cn3cncc23)c[nH]1	none
N#Cc1cccc(NC(=O)O[C@@H]2CO[C@H]3[C@@H]2OC[C@@H]3n2nnnc2-c2ccc(-c3ccccc3)cc2)c1	none
CCOC(=O)c1cnc2c(ccc3ccccc32)c1Nc1cccc(OC)c1	none
CCc1ccc(C2c3c(-c4ccccc4)n[nH]c3C(=O)N2c2ccc(C(=O)O)cc2)cc1 (centres undefined)	none
CCC(=O)NCCC1CCN(C(=O)Nc2ccc(C)cc2)CC1	none
O=C(Nc1cccc(F)c1)N1CC(Oc2ccc(-c3noc(C4CCOCC4)n3)cc2)C1	none
CC(C)N1C[C@H](O)C[C@H]1c1nnc2n1CCN(C(=O)c1cccn1C)C2	none
CCOc1ccccc1CNC(=O)c1ccc(CN2C(=O)NC3(CCOCC3)C2=O)cc1	none
O=C(c1ccccc1F)N1CCC(N2CCOCC2=O)CC1	none
CCN(CCCNC(=O)c1cc2c(=O)n(C)c3ccccc3c2s1)Cc1ccccc1	Pf Dd2 growth 5µM
Cc1ccc(CCN2CCCCC23Cc2ccccc2CN([S+](C)(=O)[O-])C3)cc1 (centres undefined)	Pf Dd2 growth 10µM
CC(=O)N1CCc2c(sc(NC(=O)CSc3ccccc3)c2-c2nc3ccccc3s2)C1	Pf Dd2 growth 2µM
CCCC(=O)N1CC(=O)Nc2ccc(Cl)cc2C1c1ccccc1 (centres undefined)	none
O=C(c1nc(-c2cc(Cl)cc(Cl)c2)c2ccccn12)N1CCN(c2ncccn2)CC1	none
Cc1cccc(C)c1OCc1nc2c3c(-c4ccccc4)c(-c4ccccc4)oc3ncn2n1	none
COc1cccc(-c2cc3c(=O)n(CCNC(=O)c4cc(C)cc(C)c4)ccn3n2)c1	none
O=C(NCc1ccccc1Cl)c1csc(N2CCN(c3ccc(F)cc3)CC2)n1	none
Cc1cc(Cn2cc3c4c(cccc42)[C@H](CC(C)C)N[C@H](C(=O)NCc2ccc(C)o2)C3)no1	Pf Dd2 growth 13µM
COCCN1CCCN(C(=O)c2cc(C)cc(C)c2)c2ccccc21	none
Cc1ccncc1C(=O)N1CC(c2nnc(-c3ccncc3)o2)C2(CCOCC2)C1 (centres undefined)	none
COc1cccc(C(=O)Nc2c(C(=O)Nc3ccc(F)cc3)oc3ccccc23)c1OC	none
Cc1nn(-c2ccc(C(F)(F)F)cc2)c(C)c1[C@@H]1C=C[C@@H](NC(=O)Nc2ccccc2)C1	Pf Dd2 growth 11.2µM
O=C(Nc1ccccc1)N1CC(Oc2ccc(-c3noc(-c4ccncc4)n3)cc2)C1	none
O=C(c1scc2c1OCCO2)N1CCCC(N2CCN(c3cccc(Cl)c3)CC2)C1 (centres undefined)	none
Cc1cc(F)ccc1OC1CN([S+](=O)([O-])c2ccccc2)C1	none
CN(Cc1cccnc1)C(=O)CCC[C@H]1NC[C@@H]2C[C@H]1CN(Cc1ccccc1)C2	none
CCc1cc(=O)n(CC(=O)Nc2ccccc2C)c(-c2cccc(F)c2)n1	none
COc1cccc(OCc2nc3c(n2Cc2ccccc2)C(=O)N(Cc2cccc(Cl)c2)CCN3)c1	Pf Dd2 growth 13µM
COc1ccc(NC(=O)c2cnn(-c3ccc(F)cc3F)c2C2CCN(C(=O)OC(C)(C)C)CC2)cc1Cl	Pf Dd2 growth 7.94µM
CC(C)(C)CN1CC[C@H]2COC(=O)N2c2cc(F)ccc2C1	none
COc1ccccc1C(=O)Nc1c(C(=O)N(CCN(C)C)Cc2ccco2)oc2ccccc12	Pf Dd2 growth 6.3µM
COc1cc(C2CC(=O)Nc3c2c(C)nn3-c2nc(C)cc(C)n2)cc(OC)c1O (centres undefined)	none
O=C1CCN(S(=O)(=O)c2ccccc2)CCCN(C(=O)Cc2cccc(F)c2)CCN1	none
O=C(Nc1cccn2nc(C3CCC3)nc12)c1ccc(F)cc1	none
O=C(C1CC(=O)N(c2n[nH]c3cccc(F)c23)C1)N1CCN(c2ccc(F)cc2)CC1 (centres undefined)	none
COc1cccc([S+](=O)([O-])N2CCNc3cnc(Nc4ccc(N5CCOCC5)cc4)nc3C2)c1	none
CC(C)c1nnc(C2CN(C(=O)COc3ccc(Cl)cc3)CC23CCOCC3)o1 (centres undefined)	none
COCCn1c(=O)n([C@H]2CCCN(C(=O)c3cc(F)ccc3F)C2)c2ncccc21	none
CN1CCN(c2ncc(C(=O)O)c(-c3ccccc3)n2)CC1	none
O=S(=O)(c1cc(F)cc(F)c1)N1CCCC(Cn2c(C3CC3)nc3cccnc32)C1 (centres undefined)	none
O=C1c2c(nc(COc3ccc4c(c3)OCO4)n2Cc2ccccc2)NCCN1Cc1ccccc1	none
Cc1cccc2c1nc1n2[C@@H](CNC2CCCCC2)COC1	none
Cn1c(C(=O)N2CCCC(C(=O)N3CCN(c4ccccc4)CC3)C2)cc2sccc21 (centres undefined)	none
COCCN1CCN(C[C@@H]2C=C(C)[C@H](Cc3nnc(-c4ccc(N(C)C)cc4)o3)C[C@H]2C(C)C)CC1	Pf Dd2 growth 4µM
OCC(O)CNc1nccc(C2(c3ccccc3Cl)CCNCC2)n1 (centres undefined)	none
COc1ccc(C(=O)NC[C@@H]2C=C(C)[C@H](CC(=O)N3CCOCC3)C[C@H]2C(C)C)cc1	none
CCCCc1cc(C[C@H]2CNCC[C@H]2CC(=O)N(C)Cc2ccccc2)no1	Pf Dd2 growth 6.3µM
O=C(CO[C@H]1CN(Cc2ccc(C(=O)O)cc2)C[C@H]1F)Nc1ccccc1O	none
COCCNc1nc2c(S(=O)(=O)c3ccccc3)nnn2c2ccc(Cl)cc12	none
Cc1csc(NC(=O)c2cnc3c(c2)N(C(=O)Cc2ccc(C(C)C)cc2)CCC3)n1	Pf Dd2 growth 7.08µM
CN(C)CCNC(=O)c1nc2nc(-c3ccccc3)c(-c3ccc(Cl)cc3)cc2n1C	Pf Dd2 growth 5µM
CCC(c1ccccc1)N1Cc2cc(NS(=O)(=O)c3ccc(Cl)cc3)ccc2OC(C)C1=O (centres undefined)	none
O=C1CCC2(CCCO2)CCN1Cc1ccccc1F (centres undefined)	none
CC(C)C[C@@H]1N[C@H](C(=O)N2CCC(NC(=O)c3ccccc3)CC2)Cc2c[nH]c3cccc1c23	Pf Dd2 growth 10µM
OCCCn1cnc(-c2ccccc2)c1-c1ccc(-c2ccn[nH]2)o1	none
Cc1ccc(NC(=O)Cn2ccn3nc(-c4ccccc4)c(CO)c3c2=O)c(C)c1	none
O=C1NCCOCCCN(C(=O)Nc2ccccc2F)[C@H]2CCC[C@@H]12	none
CCOc1ccccc1CNC(=O)c1ccc2c(c1)N(Cc1ccc(C)cc1)CCS2	none
CCc1ccc(NC(=O)C2CCCN(c3nnc(C)c4c(C)n(-c5ccccc5)nc34)C2)cc1 (centres undefined)	none
O=C(O)C1c2ccccc2C(=O)N(Cc2ccccc2)C12CCCC2 (centres undefined)	none
O=C([C@@H]1C[C@H](Oc2ccccc2)CN1C(=O)C1CCC1)N1CCCC1	none
CCOC(=O)c1c(C)[nH]c(C)c1S(=O)(=O)N(C)CC(=O)Nc1cccc(Cl)c1C	none
